# Experimental data published in PubChem BioAssay (NCI).
# The panel holds about 83,000 compounds, 20% with a hit somewhere; the sample as a whole holds those more often.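 Single-concentration screen, 48 h exposure, 96-well plates. Endpoint: percent growth. Below 10 = active.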 A number with no mark means an inactive call. Active and inactive are the calls of the source.
# What was measured:
# Experiment in all cases: NCI-60 one-dose screen, 48 h (100 = growth as untreated, 0 = no growth, -100 = all killed)
# Settings in all cases: 10 µM
# SK-MEL-2 melanoma = system: SK-MEL-2 melanoma
# EKVX NSCLC = system: EKVX NSCLC
# SN12C renal = system: SN12C renal
# UO-31 renal = system: UO-31 renal
# ACHN renal = system: ACHN renal
# CAKI-1 renal = system: CAKI-1 renal
# A498 renal = system: A498 renal
# CCRF-CEM leukemia = system: CCRF-CEM leukemia
# MOLT-4 leukemia = system: MOLT-4 leukemia
# SR leukemia = system: SR leukemia
# RPMI-8226 leukemia = system: RPMI-8226 leukemia
# OVCAR-8 ovarian = system: OVCAR-8 ovarian
# OVCAR-5 ovarian = system: OVCAR-5 ovarian
# OVCAR-4 ovarian = system: OVCAR-4 ovarian
# SK-OV-3 ovarian = system: SK-OV-3 ovarian
# IGROV1 ovarian = system: IGROV1 ovarian
# OVCAR-3 ovarian = system: OVCAR-3 ovarian
# HS 578T breast = system: HS 578T breast
# NCI/ADR-RES ovarian = system: NCI/ADR-RES ovarian
Compound,growth (SK-MEL-2 melanoma),growth (EKVX NSCLC),growth (SN12C renal),growth (UO-31 renal),growth (ACHN renal),growth (CAKI-1 renal),growth (A498 renal),growth (CCRF-CEM leukemia),growth (MOLT-4 leukemia),growth (SR leukemia),growth (RPMI-8226 leukemia),growth (OVCAR-8 ovarian),growth (OVCAR-5 ovarian),growth (OVCAR-4 ovarian),growth (SK-OV-3 ovarian),growth (IGROV1 ovarian),growth (OVCAR-3 ovarian),growth (HS 578T breast),growth (NCI/ADR-RES ovarian)
COc1ccc(Cl)cc1Nc1nc(C(F)(F)F)ccc1C(=O)N/N=C/c1ccc(Cl)cc1,26.4%,56.6%,49%,18.8%,36.8%,13.3%,-35.2% (active),1.78% (active),1.89% (active),-0.906% (active),20.4%,46.8%,57.2%,27.6%,44.5%,45.2%,-34.7% (active),3.13% (active),41%
Cc1cc(Cl)ccc1Nc1nc(C(F)(F)F)ccc1C(=O)N/N=C/c1c(Cl)cccc1Cl,-17.4% (active),0.628% (active),6.51% (active),4.21% (active),-8.52% (active),-22.7% (active),-60.8% (active),-18% (active),-16.8% (active),-26.6% (active),-15.1% (active),9.98% (active),24.8%,7.14% (active),-12.9% (active),4.15% (active),-2.74% (active),-22.1% (active),11.9%
CC(C)=CCC/C(C)=C/CC/C(C)=C/CC/C=C(\C)CC/C=C(\C)CCC(=O)Nc1ccn(C2OC(CO)C(O)C2(F)F)c(=O)n1 (stereo not given),-4.27% (active),34.6%,15.3%,3.33% (active),6.71% (active),-20.9% (active),-44.9% (active),-6.58% (active),-14.2% (active),-16.1% (active),32.1%,19.2%,74.6%,39.9%,31%,40%,40.2%,42.5%,38.8%
CC1=NN(C(=O)c2nn(-c3ccc(Cl)cc3)cc2O)C(=O)C1,60.3%,65.2%,49.5%,34.2%,42%,114%,90.1%,–,24.8%,-39.3% (active),13.7%,29.4%,63.5%,29.9%,34%,34.8%,-6.37% (active),31.8%,31.6%
COc1cc2cc(Oc3ccc(NC(=O)c4cc(C(F)(F)F)cc(C(F)(F)F)c4)cc3)c(C)nc2cc1OC,64.6%,30.4%,30.8%,30.9%,32.3%,30.2%,40.5%,33.7%,39.4%,52.8%,17.7%,48.2%,67.7%,52.4%,44.5%,43.9%,–,–,46.3%
COc1ccc(-c2n[nH]nc2-c2cc(OC)c3c(c2OC)OCO3)cc1,1.83% (active),48.3%,33.5%,51.1%,54.9%,27.2%,14.9%,17.8%,24.2%,10.8%,25.1%,43%,44.2%,51.8%,52.7%,45.3%,-11.5% (active),-5.63% (active),2.06% (active)
Nc1ncc(-c2cnn(C3CCNCC3)c2)cc1-c1nc2ccccc2o1,22.1%,85.3%,14.1%,-17.7% (active),21.9%,68.3%,36.4%,-53.7% (active),-35.7% (active),-74.7% (active),-56% (active),9.55% (active),34.6%,35.8%,3.49% (active),-14.5% (active),-62.4% (active),-14.7% (active),42.8%
CS(=O)(=O)c1nccc(-c2c(-c3cccc(OCCc4ccccc4)c3)nc3sccn23)n1,107%,98.6%,95.5%,71.5%,101%,85.7%,91.7%,91.3%,84.5%,85.8%,96.9%,98%,103%,100%,96.5%,88.7%,104%,–,99.9%
CS(=O)(=O)c1nccc(-c2c(-c3ccc(OCCc4ccccc4)cc3)nc3sccn23)n1,108%,94%,90.3%,90.6%,101%,90%,84.5%,92%,88.9%,88.5%,94.8%,98%,94.7%,67.8%,101%,110%,104%,87%,98.3%
COc1ccc2c(c1)OC(N)=C(C#N)C2c1cc(OC)c(OC)c(OC)c1 (stereo not given),27.3%,49.7%,25%,47.2%,32.8%,30.4%,-14.1% (active),7.72% (active),7.89% (active),4.02% (active),11.6%,14.6%,39.3%,39.8%,50%,7.64% (active),-39.8% (active),25.3%,-24.3% (active)
COc1ccccc1/C=N\N/C(N)=N\N=C\c1ccccc1OC,21.4%,26.1%,18.4%,14.1%,20.5%,-7% (active),-66.5% (active),-19.6% (active),4.77% (active),-23.1% (active),1.89% (active),27.2%,32.3%,42.4%,26.3%,12%,-13.2% (active),-14.7% (active),22.6%
c1ccc(/C(=N\Nc2ccc3ccccc3n2)c2ccccn2)cc1,-9.63% (active),15.1%,18.5%,13.7%,0.2% (active),-2.91% (active),-47.3% (active),-39% (active),-21.8% (active),–,9.21% (active),11.1%,51.1%,10.1%,20.5%,2.49% (active),22.1%,–,11.4%
O=C(N/N=C/c1c(Cl)cccc1Cl)c1ccccc1Nc1cccc(C(F)(F)F)c1,71.4%,89.8%,92.6%,93.7%,102%,95.5%,-5.76% (active),73.1%,77.9%,70.8%,82.5%,103%,105%,99.1%,107%,74.9%,104%,85%,100%
CN(C)CCOc1cccc(-c2nc3sccn3c2-c2ccnc(S(C)(=O)=O)n2)c1,117%,99.5%,90.5%,72.1%,92.2%,99.5%,59.6%,–,99.9%,102%,94.7%,100%,97.3%,75.8%,96.5%,94.3%,93.6%,86.4%,101%
CS(=O)(=O)c1nccc(-c2c(-c3cccc(O)c3)nc3sccn23)n1,107%,88.7%,91%,66.5%,86.2%,95.5%,70.5%,90%,93%,72.4%,91.5%,94.9%,99.3%,78.2%,95.6%,117%,97%,93%,101%
COc1cc(C2C(C#N)=C(N)Oc3cc(O)ccc32)cc(OC)c1OC (stereo not given),23.4%,55.3%,35.9%,43%,51.8%,30.7%,-5.59% (active),8.88% (active),6.05% (active),–,15.5%,34.4%,–,49.7%,44.2%,34.9%,-38.2% (active),20%,38.4%
